In all, about 300,000 compounds went through this assay and about 950 (0.32%) were called active. The full list was thinned out, with actives kept by preference. Unmarked numbers belong to inactive results.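 Rule for the calls: active = mean activation of at least 10% of the iron chelator positive control signal, with at least half of replicates also reaching 10%; inconclusive = mean and replicate majority disagree about reaching 10%; inactive = mean and most replicates under 10%.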
test: hypoxia response element reporter activation – cell-based, U2OS HRE-luciferase, luminescence, primary screen (AID 1910); settings: active compounds read high, screened at 7.5 µM (by protocol), normalized: DMSO 0%, desferrioxamine 100%

Row | SMILES | activation
1 | O=C(N/N=C/c1ccccc1O)/C(=C/c1ccccc1)CCO | 31.1% (active)
2 | CCOc1nc(NCCN2CCOCC2)nc(Nc2ccc(C)cc2)n1 | 296% (active)
3 | COc1cc(OC)cc(C(=O)NNC(=O)CNC(=O)c2ccc(Br)o2)c1 | 0.191%
4 | COc1cccc(/C=N/Nc2cc(C)nc(-c3ccccc3O)n2)c1O | 0.0705%
5 | Oc1ccc(/C=N/Nc2nc(-c3ccccc3F)nc3ccccc23)c(O)c1 | 0.0261%
6 | CCOc1ccc(N(CC(=O)NCc2ccc(OC)cc2)S(=O)(=O)c2c(C)noc2C)cc1 | 0.179%
7 | COc1ccc(NC(=O)CCC(=O)Nc2cc(OC)c(NC(=O)c3ccco3)cc2OC)c(OC)c1 | -0.226%
8 | Cn1ccnc1-c1nnn(-c2ccc(F)cc2)n1 | 2.61%
9 | O=C(Nc1ncccc1O)c1ccc(S(=O)(=O)N2CCCC2)cc1 | 4.15%
10 | CC(C)C(O)C1CCN(Cc2nc(Cc3ccccc3Cl)no2)CC1 (centres undefined) | 0.0858%
11 | Cc1ccc(S(=O)(=O)N2CCN(C(=O)c3ccccc3-c3nc4ccccc4s3)CC2)c(C)c1 | -37.1%
12 | O=C(CCNC(=O)c1ccc(Br)cc1)NCCCc1ccccc1 | 0.558%
13 | COc1ccc(-c2cc(C(F)(F)F)nc(S(C)(=O)=O)n2)cc1OC | 18.9% (active)
14 | CN(Cc1cccnc1)C(=O)c1cc(COc2ccc3ncccc3c2)on1 | 39.7% (active)
15 | COc1ccc(C(C#N)(CC(=O)O)c2cnccn2)cc1OC (centres undefined) | -0.732%
16 | O=C1CC2(CCN(C(=O)COc3ccc(F)cc3)CC2)Oc2ccccc21 | -0.0585%
17 | Cc1ccc(NC(=O)COC(=O)CNC(=O)c2ccc(Cl)cc2Cl)cc1S(=O)(=O)N1CCOCC1 | -0.357%
18 | O=C(NCCCN1CCOCC1)c1cc(-c2cccc(O)c2)on1 | -0.131%
19 | Cc1ccc(SCc2c(C(=O)N/N=C/C3CC=CCC3)nnn2-c2nonc2N)cc1 (centres undefined) | 0.655%
20 | CS(=O)(=O)c1ccc(Cl)c(NC(=O)COC(=O)c2cccc(S(=O)(=O)N3CCCC3)c2)c1 | 0.78%

Row | SMILES | activation
21 | CCc1cccc(C)c1NC(=O)COC(=O)CC1CCCC1 | -0.451%
22 | O=C(NCCCn1ccnc1)c1cc(-c2ccccc2)on1 | 35.8% (active)
23 | CC(C)NC(=O)NC(=O)CSc1nnc(-c2ccccc2F)n1N | 88% (active)
24 | C/C(=N\NC(=O)Cc1ccc(Br)cc1)c1cccnc1 | 24.8% (active)
25 | Cc1ccccc1N1CCN(Cc2nc(Cc3ccccc3F)no2)CC1 | 0.117%
26 | N[C@@H](Cc1ccccc1)C(=O)N1CCOCC1 | 1.05%
27 | CCN(CC)c1ccc(/C=N/Nc2nc(C)cc(C)n2)c(O)c1 | 1.77%
28 | COc1cc(-c2nnc(NC(=O)C3=COCCO3)o2)cc(OC)c1OC | -0.75%
29 | Cc1ccc2nnn(Cc3cccc(C(C)(C)C)c3O)c2c1 | -0.574%
30 | O=c1[nH]snc1-c1c(Cl)cccc1Cl | -0.133%
31 | Cc1nn(C)cc1C(=O)c1ccccc1 | 0.273%
32 | O=C(NCc1ccc(Cl)cc1)C(=O)NCC1CCCN1S(=O)(=O)c1cccs1 (centres undefined) | -0.199%
33 | Oc1ccc(N=Nc2nccs2)c(O)c1 | -0.857%
34 | Cc1ccc(/C=N/NC(=O)CSc2ccccn2)o1 | -0.331%
35 | Cc1ccc2nc(SCC(=O)N3CCN(c4ccccc4)CC3)nc(=O)n2c1 | -0.536%
36 | Cc1ccc(OCc2cc(C(=O)N(C)CCc3ccccc3)no2)cc1C | 4.07%
37 | O=C1NC(c2ccccc2)Oc2ccccc21 (centres undefined) | -0.318%
38 | CCN(CCO)C(=S)Nc1cc(C(=O)OC)ccc1C(=O)OC | -0.0671%
39 | Cc1ccc(Nc2c3c(nc4ccccc24)CCC3)cc1 | 97.4% (active)
40 | O=C(NC1CCCC1)c1cc(-c2ccccc2)on1 | 25.3% (active)

Row | SMILES | activation
41 | O=C(Nc1ccc(F)c([N+](=O)[O-])c1)C1CCCO1 (centres undefined) | -0.403%
42 | CC1CN/C(=C\C(=O)c2ccc(Br)cc2)C(=O)N1 (centres undefined) | 71.1% (active)
43 | CC(C)N(Cc1ccccc1)C(=O)COC(=O)c1ccccc1SCC(=O)N1CCCC1 | -0.658%
44 | COc1ccc(-n2c(C)csc2=S)cc1 | 14.5% (active)
45 | COc1cccc(/C=N/NC(=O)c2[nH]nc3c2CCc2ccccc2-3)c1O | 46.5% (active)
46 | CCCn1nc(C(=O)NNC(=O)CCOc2ccccc2OCC)c2ccccc2c1=O | 0.594%
47 | CN(C)CCCNC(=S)N1CCC(c2nc3ccccc3[nH]2)CC1 | 0.0482%
48 | COc1cc(OC)c(OC)cc1CN1CCN(C(=O)c2cccc3ccccc23)CC1 | -7.26%
49 | COc1ccc(C(=O)N2CCC(C(=O)Nc3ccc(C)cc3)CC2)cc1 | 0.165%
50 | N#CCCN(C(=O)COC(=O)C1CCN(c2ccc(C(F)(F)F)cn2)CC1)c1ccc(F)cc1 | 0.186%
51 | Cc1ccc(C(C)NC(=O)Cn2nc(C)c([N+](=O)[O-])c2C)cc1 (centres undefined) | -0.456%
52 | Fc1ccc(-c2ccc(NCCN3CCOCC3)nn2)cc1 | 3.51%
53 | CC(CN1CCCCC1)OC(=O)c1ccccc1Cl (centres undefined) | -0.0657%
54 | Cc1cccc(NC(=S)N2CCCC(c3nc4ccccc4[nH]3)C2)c1 (centres undefined) | 0.822%
55 | N#CC1(NC(=O)COC(=O)Cc2n[nH]c(=O)c3ccccc23)CCCCC1 | 1.1%
56 | CN1CCN(c2ncc3c(n2)CC(c2ccccc2F)CC3=O)CC1 (centres undefined) | -0.449%
57 | COc1cc([N+](=O)[O-])cc([N+](=O)[O-])c1NC(=O)N1CCOCC1 | -0.133%
58 | Cc1cccc(N=C2SC(C)CN2C(=O)CN2C(=O)NC3(CCCC3)C2=O)c1 (centres undefined) | 0.348%
59 | CC(=O)c1ccc(NC(=O)C2CCCN2S(=O)(=O)c2cccs2)cc1 (centres undefined) | -0.0783%

Source: PubChem BioAssay AID1910 (Broad Institute, 2009)
